Reference: PubChem BioAssay (NCATS)
Records with an inconclusive call do not appear. Calls of active or inactive are those of the source. Calls come from the whole dose curve; as a rule, active = well fitted curve in the direction sought with a large enough effect; inconclusive = small, poorly fitted or top-dose-only effect, or another doubt; inactive = no such curve, though single readings can be large; an effect the other way counts as inactive or inconclusive.

Tests used:
[1] = qHTS of pediatric cancer cell lines to identify multiple opportunities for drug repurposing: Primary screen for TC32 cells (AID 1347089); note: nearly all actives have a fitted effect of over 60% in size; note: potency is the fitted concentration of half-maximal effect
Outline: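 A viability screen of TC32 cells was run over 48 h, with primary MIPE doses spanning 0.78 nM–46 µM and NPC doses 0.59 nM–46 µM. ATP luminescence (CellTiter-Glo) served as the read-out.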

[2] = qHTS of pediatric cancer cell lines to identify multiple opportunities for drug repurposing: Primary screen for DAOY cells (AID 1347090); note: nearly all actives have a fitted effect of over 55% in size; note: potency is the fitted concentration of half-maximal effect
Outline: (§1)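 Eight- or eleven-point concentration series, 48 h treatment at 37 degrees C in growth media; readout CellTiter-Glo luminescence. Potency and efficacy were taken from the concentration-response curves.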

[3] = qHTS of pediatric cancer cell lines to identify multiple opportunities for drug repurposing: Primary screen for SJ-GBM2 cells (AID 1347091); note: potency is the fitted concentration of half-maximal effect
Outline: as §1

[4] = qHTS of pediatric cancer cell lines to identify multiple opportunities for drug repurposing: Primary screen for A673 cells (AID 1347092); note: nearly all actives have a fitted effect of over 45% in size; note: potency is the fitted concentration of half-maximal effect
Outline: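 Titration-based qHTS on A673 cells: MIPE compounds spanned 11 points (0.78 nM to 46 µM final), NPC compounds 8 points (0.59 nM to 46 µM final). Viability after 48 h was measured by ATP luminescence.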

[5] = qHTS of pediatric cancer cell lines to identify multiple opportunities for drug repurposing: Primary screen for BT-37 cells (AID 1347094); note: potency is the fitted concentration of half-maximal effect
Outline: (§2)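 Phenotypic viability qHTS, 48 h compound exposure, CellTiter-Glo luminescence read-out; multi-concentration dosing so that potency and efficacy derive directly from the primary screen's curves.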

[6] = qHTS of pediatric cancer cell lines to identify multiple opportunities for drug repurposing: Primary screen for NB-EBc1 cells (AID 1347095); note: potency is the fitted concentration of half-maximal effect
Outline: as §2

[7] = qHTS of pediatric cancer cell lines to identify multiple opportunities for drug repurposing: Primary screen for U-2 OS cells (AID 1347096); note: nearly all actives have a fitted effect of over 50% in size
Outline: (§3)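 Cells (500-1,000/well) in growth media were settled 5 h at 37 degrees C, then given compounds for 48 h. Viability was read as CellTiter-Glo luminescence. Primary runs used MIPE at 11 points (0.78 nM-46 µM) and NPC at 8 points (0.59 nM-46 µM); follow-ups used 11 points.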

[8] = qHTS of pediatric cancer cell lines to identify multiple opportunities for drug repurposing: Primary screen for Saos-2 cells (AID 1347097); note: nearly all actives have a fitted effect of over 40% in size; note: potency is the fitted concentration of half-maximal effect
Outline: as §2

[9] = qHTS of pediatric cancer cell lines to identify multiple opportunities for drug repurposing: Primary screen for SK-N-SH cells (AID 1347098); note: nearly all actives have a fitted effect of over 65% in size; note: potency is the fitted concentration of half-maximal effect
Outline: (§4)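 Cells (500-1,000/well) rested 5 h, then received compounds for 48 h; metabolically active cells were measured by CellTiter-Glo luminescence. Final concentrations spanned up to 46 µM (MIPE, 11-point) or 0.59 nM-46 µM (NPC, 8-point) in primary screens, 11-point in follow-ups.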

[10] = qHTS of pediatric cancer cell lines to identify multiple opportunities for drug repurposing: Primary screen for NB1643 cells (AID 1347099); note: nearly all actives have a fitted effect of over 50% in size; note: potency is the fitted concentration of half-maximal effect
Outline: as §2

[11] = qHTS of pediatric cancer cell lines to identify multiple opportunities for drug repurposing: Primary screen for LAN-5 cells (AID 1347100); note: potency is the fitted concentration of half-maximal effect
Outline: as §3

[12] = qHTS of pediatric cancer cell lines to identify multiple opportunities for drug repurposing: Primary screen for BT-12 cells (AID 1347101); note: nearly all actives have a fitted effect of over 25% in size; note: potency is the fitted concentration of half-maximal effect
Outline: as §4

[13] = qHTS of pediatric cancer cell lines to identify multiple opportunities for drug repurposing: Primary screen for Rh18 cells (AID 1347102); note: nearly all actives have a fitted effect of over 65% in size; note: potency is the fitted concentration of half-maximal effect
Outline: as §3

[14] = qHTS of pediatric cancer cell lines to identify multiple opportunities for drug repurposing: Primary screen for OHS-50 cells (AID 1347103); note: nearly all actives have a fitted effect of over 40% in size; note: potency is the fitted concentration of half-maximal effect
Outline: as §4

[15] = qHTS of pediatric cancer cell lines to identify multiple opportunities for drug repurposing: Primary screen for MG 63 (6-TG R) cells (AID 1347105); note: nearly all actives have a fitted effect of over 50% in size; note: potency is the fitted concentration of half-maximal effect
Outline: as §2

[16] = qHTS of pediatric cancer cell lines to identify multiple opportunities for drug repurposing: Primary screen for control Hh wild type fibroblast cells (AID 1347106); note: nearly all actives have a fitted effect of over 55% in size; note: potency is the fitted concentration of half-maximal effect
Outline: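 Viability after 48 h compound treatment at 37C, 500-1,000 cells/well, read as ATP luminescence with CellTiter-Glo. Primary screens used 11-point (MIPE, 0.78 nM-46 µM) or 8-point (NPC, 0.59 nM-46 µM) final concentrations; follow-up screens used 11-point dilutions.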

[17] = qHTS of pediatric cancer cell lines to identify multiple opportunities for drug repurposing: Primary screen for SK-N-MC cells (AID 1347093); note: potency is the fitted concentration of half-maximal effect
Outline: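 Metabolically active cells were quantified by ATP-dependent luminescence (CellTiter-Glo, 15 min at room temperature) following 48 h treatment. Cells had been plated at 500-1,000 per well and settled for 5 h beforehand.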

[18] = qHTS of pediatric cancer cell lines to identify multiple opportunities for drug repurposing: Primary screen for RD cells (AID 1347104); note: potency is the fitted concentration of half-maximal effect; nearly all actives have a fitted effect of over 55% in size
Outline: as §2

SMILES | Potency [1] | Potency [2] | Potency [3] | Potency [4] | Potency [5] | Potency [6] | Potency [7] | Potency [8] | Potency [9] | Potency [10] | Potency [11] | Potency [12] | Potency [13] | Potency [14] | Potency [15] | Potency [16] | Potency [17] | Potency [18]
O=C(C=Cc1c(C(=O)O)[nH]c2cc(Cl)cc(Cl)c12)Nc1ccccc1 | inactive | inactive | inactive | inactive | inactive | inactive | inactive | inactive | inactive | inactive | inactive | inactive | inactive | inactive | inactive | inactive | – | –
CCC[C@H](NC(=O)C(C#N)=Cc1cccc(Br)n1)c1ccccc1 | inactive | 14.8 µM (active) | 8.33 µM (active) | 9.35 µM (active) | – | 8.33 µM (active) | inactive | 33.2 µM (active) | 24.1 µM (active) | 7.43 µM (active) | 14.8 µM (active) | 27.3 µM (active) | 14.8 µM (active) | 12.2 µM (active) | – | inactive | 18.7 µM (active) | 13.2 µM (active)
COc1ccc(C(=O)CC2(O)C(=O)Nc3c(Cl)ccc(Cl)c32)cc1 (stereo not drawn) | 7.39 µM (active) | 3.72 µM (active) | 1.18 µM (active) | 2.35 µM (active) | – | 0.418 µM (active) | – | 2.09 µM (active) | – | – | 1.32 µM (active) | 3.43 µM (active) | – | 4.32 µM (active) | 3.72 µM (active) | – | 1.18 µM (active) | 5.9 µM (active)
OCc1ccc(-c2ccc(-c3ccc(CO)s3)o2)s1 | inactive | 9.35 µM (active) | 16.6 µM (active) | 0.148 µM (active) | inactive | 14.8 µM (active) | inactive | inactive | 21.5 µM (active) | 26.4 µM (active) | inactive | 30.6 µM (active) | inactive | – | 11.8 µM (active) | inactive | – | –
CC[C@@]1(O)C(=O)OCc2c1cc1n(c2=O)Cc2cc3cc(O)ccc3nc2-1 | 0.0415 µM (active) | 0.118 µM (active) | 0.0235 µM (active) | 0.0296 µM (active) | 0.0217 µM (active) | 0.0118 µM (active) | – | 0.0662 µM (active) | 0.429 µM (active) | 0.059 µM (active) | 0.0132 µM (active) | 0.385 µM (active) | 0.418 µM (active) | 0.0343 µM (active) | 0.0935 µM (active) | – | 0.0132 µM (active) | 1.32 µM (active)
C[C@@]12O[C@@H](C[C@]1(O)CO)n1c3ccccc3c3c4c(c5c6ccccc6n2c5c31)CNC4=O | 1.86 µM (active) | 4.69 µM (active) | 0.235 µM (active) | 0.743 µM (active) | 4.85 µM (active) | 1.18 µM (active) | – | 3.32 µM (active) | 1.92 µM (active) | 1.66 µM (active) | 0.132 µM (active) | 8.63 µM (active) | 3.32 µM (active) | 0.217 µM (active) | 4.69 µM (active) | 23.5 µM (active) | 0.0372 µM (active) | 6.62 µM (active)
CN1CCN(c2ccc3nc(-c4c(N)c5c(F)cccc5[nH]c4=O)[nH]c3c2)CC1 | 14.7 µM (active) | inactive | 20.9 µM (active) | 14.8 µM (active) | 15.3 µM (active) | 3.72 µM (active) | – | 5.9 µM (active) | 15.2 µM (active) | 16.6 µM (active) | 4.69 µM (active) | 17.2 µM (active) | 20.9 µM (active) | 1.72 µM (active) | inactive | inactive | 14.8 µM (active) | –
COc1cccc2c(NCc3ccccc3)nc(-n3c(N)nc4ccccc43)nc12 | inactive | 9.35 µM (active) | 9.35 µM (active) | 5.9 µM (active) | 7.69 µM (active) | 9.35 µM (active) | – | 3.72 µM (active) | 10.8 µM (active) | 9.35 µM (active) | 9.35 µM (active) | 10.9 µM (active) | 9.35 µM (active) | 9.68 µM (active) | 9.35 µM (active) | inactive | 3.72 µM (active) | –
O=C(C=Cc1cccc(S(=O)(=O)Nc2ccccc2)c1)NO | 9.54 µM (active) | 8.55 µM (active) | 2.15 µM (active) | 4.29 µM (active) | 7.03 µM (active) | 1.91 µM (active) | – | 6.79 µM (active) | 6.22 µM (active) | 0.679 µM (active) | 1.21 µM (active) | 11.1 µM (active) | – | 3.95 µM (active) | 6.79 µM (active) | – | 1.21 µM (active) | 9.59 µM (active)
CN1c2cc(O)c(N=NC(N)=O)cc2CC1S(=O)(=O)O (stereo not drawn) | inactive | inactive | inactive | inactive | inactive | inactive | inactive | inactive | inactive | inactive | inactive | inactive | – | inactive | inactive | – | – | –
